PubChem BioAssay (EPA / NIEHS)
Records with an inconclusive call do not appear. Active and inactive are the calls of the source. Rule for the calls: active = hit-call score of the fitted dose curve at least 0.9, where 1 is the maximum; inconclusive = response in the unintended direction; inactive = score below 0.9.

Tests used:
[1] = biological target: Cellular tumor antigen p53 (Homo sapiens) (UniProt P04637); assay: TOX21_p53_BLA_p4_ratio: Tox21 HCT-116 p53 Agonism Beta-lactamase Assay, Ratio, Phase 4 (AID 2283601)
Cellular tumor antigen p53 (Homo sapiens), sequence (P04637 whole entry, looked up): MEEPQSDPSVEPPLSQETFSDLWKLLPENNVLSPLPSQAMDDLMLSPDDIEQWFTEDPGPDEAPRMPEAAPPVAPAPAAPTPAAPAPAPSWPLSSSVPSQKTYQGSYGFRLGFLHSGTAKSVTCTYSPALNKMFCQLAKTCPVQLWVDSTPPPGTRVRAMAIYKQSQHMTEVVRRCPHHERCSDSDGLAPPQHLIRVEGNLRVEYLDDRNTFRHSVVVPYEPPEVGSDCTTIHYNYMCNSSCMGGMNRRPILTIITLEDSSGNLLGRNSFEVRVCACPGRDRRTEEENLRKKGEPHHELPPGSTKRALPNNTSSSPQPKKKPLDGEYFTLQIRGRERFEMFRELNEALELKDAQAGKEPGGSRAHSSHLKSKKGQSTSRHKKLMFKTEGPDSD
Summary of the method: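 HCT116 cells carrying an inducible beta-lactamase reporter were plated at 4000 cells/well, rested 5 h, then exposed to compounds in DMSO (217-fold dilution) for 16 h at 37C. CCF4-AM substrate was loaded 2 h at room temperature; 460/530 nm emission ratio scored gain-of-signal versus DMSO.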

[2] = TOX21_p53_BLA_p5_viability: Viability Assessment in the Tox21 HCT-116 p53 Agonism Beta-lactamase Assay, Phase 5 (AID 2283600)
Summary of the method: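 Cells were plated at 4000/well, rested 5 h at 37C, then given compounds in DMSO (217-fold dilution) for 16 h at 37C, 5% CO2. Following the CCF4-AM beta-lactamase read, CellTiter-Glo was added and luminescence was read after 30 min at room temperature.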

[3] = Tanguay_ZF_120hpf_MORT_legacy: (Legacy) Oregon State University Tanguay Lab 120 Hour Post-fertilization zebrafish Assay for Mortality (AID 2283633)
Summary of the method: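 Dechorionated Tropical 5D wild-type zebrafish embryos, one per well from 6 hpf, were statically exposed at 28C in the dark until 120 hpf (0.64% DMSO final). Mortality was scored as present/absent by brightfield microscopy, fitted positively versus DMSO.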

[4] = Tanguay_ZF_120hpf_YSE_legacy: (Legacy) Oregon State University Tanguay Lab 120 Hour Post-fertilization zebrafish Assay for Yolk Sac Edema (AID 2283634);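 note: actives raise the incidence of yolk sac edema above the DMSO baseline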
Summary of the method: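 Tropical 5D wild-type embryos, dechorionated with pronase at 4 hpf, were exposed singly from 6 hpf to 120 hpf under static, sealed, dark conditions at 28C with 0.64% DMSO final. Yolk sac edema was scored present/absent by brightfield microscopy.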

[5] = Tanguay_ZF_120hpf_AXIS_legacy: (Legacy) Oregon State University Tanguay Lab 120 Hour Post-fertilization zebrafish Assay for Body Axis Malformation (AID 2283635);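 note: potency for an increased fraction of larvae scored with body axis malformation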
Summary of the method: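 Tropical 5D wild-type zebrafish embryos, dechorionated with pronase at 4 hpf, were placed singly in wells at 6 hpf and exposed statically to test chemical (0.64% DMSO final) at 28C until 120 hpf, then scored by brightfield for body axis defects.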

[6] = Tanguay_ZF_120hpf_EYE_legacy: (Legacy) Oregon State University Tanguay Lab 120 Hour Post-fertilization zebrafish Assay for Eye Malformation (AID 2283636);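 note: binary presence or absence of eye malformation scored by brightfield in 120 hpf larvae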
Summary of the method: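 Dechorionated wild-type Tropical 5D zebrafish embryos were exposed statically from 6 hpf, one per well, to 120 hpf at 28C in sealed, foil-covered plates with 0.64% DMSO. Eye malformation was scored present/absent by brightfield microscopy against DMSO controls.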

[7] = Tanguay_ZF_120hpf_SNOU_legacy: (Legacy) Oregon State University Tanguay Lab 120 Hour Post-fertilization zebrafish Assay for Snout Malformation (AID 2283637)
Summary of the method: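 Tropical 5D wild-type zebrafish embryos, dechorionated with pronase at 4 hpf, were exposed singly from 6 hpf to 120 hpf statically at 28C in 0.64% DMSO. Snout malformation was scored present/absent by brightfield microscopy, fitted against DMSO.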

[8] = Tanguay_ZF_120hpf_JAW_legacy: (Legacy) Oregon State University Tanguay Lab 120 Hour Post-fertilization zebrafish Assay for Jaw Malformation (AID 2283638);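 note: active means more embryos with jaw malformation than DMSO controls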
Summary of the method: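 Tropical 5D wild-type embryos, dechorionated with pronase at 4 hpf, were placed singly per well at 6 hpf and statically exposed at 28C until 120 hpf (0.64% DMSO final). Jaw malformation scored as present/absent by brightfield microscopy at 120 hpf, analyzed relative to DMSO.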

[9] = Tanguay_ZF_120hpf_OTIC_legacy: (Legacy) Oregon State University Tanguay Lab 120 Hour Post-fertilization zebrafish Assay for Otic Vesicle Malformation (AID 2283639)
Summary of the method: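 Otic vesicle malformation is read as a yes/no morphology call at 120 hpf. Exposure is static at 28C with 0.64% (vol/vol) DMSO; embryos that die are excluded from non-mortality endpoints.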

SMILES: CC(O)CNCC(C)O (centres undefined)
- outcome [1]: inactive

SMILES: CC(=O)c1cccnc1
- outcome [1]: inactive

SMILES: Cc1cc(O)c2c(c1)C(=O)c1cc(O)cc(O)c1C2=O
- outcome [2]: inactive
- outcome [1]: inactive

SMILES: c1coc(CNc2ncnc3nc[nH]c23)c1
- outcome [2]: inactive
- outcome [1]: inactive

SMILES: C=CCOCC(O)CO (centres undefined)
- outcome [1]: inactive

SMILES: CC1=CCC(C(C)C)=CC1
- outcome [2]: inactive
- outcome [1]: inactive

SMILES: CCCCOCCOC(=O)c1ccccc1C(=O)OCCOCCCC
- outcome [1]: inactive

SMILES: CC(CO)c1ccccc1 (centres undefined)
- outcome [2]: inactive
- outcome [1]: inactive

SMILES: CC1=CC(C)C(C=O)C(C)C1 (centres undefined) (tested in a mixture with another compound)
- outcome [2]: inactive
- outcome [1]: inactive

SMILES: CN(C)CCC=C1c2ccccc2CCc2ccccc21
- outcome [1]: inactive

SMILES: CCCc1ccc(O)cc1
- outcome [1]: inactive

SMILES: CCCc1ccc(N)cc1
- outcome [1]: inactive

SMILES: NC(=O)c1cccnc1
- outcome [2]: inactive
- outcome [1]: inactive

SMILES: CC(C)(C)C1CCC(O)CC1 (centres undefined)
- outcome [2]: inactive
- outcome [1]: inactive

SMILES: COC(=O)c1ccc(C(=O)OC)cc1
- outcome [2]: inactive
- outcome [1]: inactive
- outcome [3]: inactive
- AC50 [4]: 37 µM (active)
- AC50 [5]: 21.1 µM (active)
- AC50 [6]: 34 µM (active)
- AC50 [7]: 30.2 µM (active)
- AC50 [8]: 32.7 µM (active)
- outcome [9]: inactive

SMILES: CCCO[Si](OCCC)(OCCC)OCCC
- outcome [2]: inactive
- outcome [1]: inactive

SMILES: CCCCCCCCOC(C)=O
- outcome [1]: inactive

SMILES: c1ccc(OCCOc2ccccc2)cc1
- outcome [2]: inactive
- outcome [1]: inactive

SMILES: CN(C)c1ccc(C=O)cc1
- outcome [2]: inactive
- outcome [1]: inactive

SMILES: CC(C)=CCCC(C)=CC(=O)O
- outcome [2]: inactive
- outcome [1]: inactive

SMILES: CN(C)CCCNCCCN(C)C
- outcome [2]: inactive
- outcome [1]: inactive

SMILES: C=CCCCCCCCCC(=O)OCC
- outcome [2]: inactive
- outcome [1]: inactive

SMILES: O=S(=O)(O)c1cc(O)c(O)c(S(=O)(=O)O)c1
- outcome [2]: inactive
- outcome [1]: inactive

SMILES: C=CCOC(=O)/C=C\C(=O)OCC=C
- outcome [2]: inactive
- outcome [1]: inactive

SMILES: CCC(C)(C)C1CCC(OC)CC1 (centres undefined)
- outcome [1]: inactive

SMILES: C1=COCCC1
- outcome [2]: inactive
- outcome [1]: inactive

SMILES: Nc1ccn([C@H]2CC[C@@H](CO)O2)c(=O)n1
- outcome [2]: inactive
- outcome [1]: inactive

SMILES: O=S(=O)(O)CCCN1CCOCC1
- outcome [2]: inactive
- outcome [1]: inactive
